# Test results from ChEMBL document CHEMBL1961873, “Compounds: GSK PKIS; Assays: Nanosyn kinase panel” (2012).
# How the values were obtained:
# [1] = molecular target: T1, Muscle, skeletal receptor tyrosine-protein kinase (Homo sapiens) (UniProt O15146); settings: at 1 µM;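 also: reported value is the mean percent inhibition of MuSK kinase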
# T1 sequence (whole entry): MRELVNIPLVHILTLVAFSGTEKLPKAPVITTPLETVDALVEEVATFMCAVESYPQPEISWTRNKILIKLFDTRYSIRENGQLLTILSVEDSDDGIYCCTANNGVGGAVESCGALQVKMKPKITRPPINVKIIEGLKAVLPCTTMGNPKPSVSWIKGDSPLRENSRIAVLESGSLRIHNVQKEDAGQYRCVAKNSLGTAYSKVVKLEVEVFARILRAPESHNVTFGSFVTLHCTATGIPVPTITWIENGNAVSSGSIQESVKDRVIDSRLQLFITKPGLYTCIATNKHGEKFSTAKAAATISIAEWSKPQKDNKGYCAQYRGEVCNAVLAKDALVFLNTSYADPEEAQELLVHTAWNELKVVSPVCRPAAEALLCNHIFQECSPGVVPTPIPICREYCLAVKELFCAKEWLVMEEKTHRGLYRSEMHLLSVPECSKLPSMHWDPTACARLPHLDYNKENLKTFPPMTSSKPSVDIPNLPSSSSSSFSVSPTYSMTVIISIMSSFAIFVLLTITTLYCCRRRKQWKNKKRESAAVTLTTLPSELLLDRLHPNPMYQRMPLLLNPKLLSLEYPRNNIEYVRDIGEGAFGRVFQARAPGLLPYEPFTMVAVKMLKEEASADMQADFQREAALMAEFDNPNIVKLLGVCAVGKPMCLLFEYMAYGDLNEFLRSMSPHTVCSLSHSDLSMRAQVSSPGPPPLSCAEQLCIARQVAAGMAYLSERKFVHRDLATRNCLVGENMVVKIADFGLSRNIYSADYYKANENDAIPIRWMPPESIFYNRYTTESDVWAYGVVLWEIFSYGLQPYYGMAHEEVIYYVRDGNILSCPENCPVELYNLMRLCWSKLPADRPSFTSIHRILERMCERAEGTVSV
# [2] = molecular target: Platelet-derived growth factor receptor alpha (Homo sapiens) (UniProt P16234); settings: at 0.1 µM
# [3] = molecular target: Platelet-derived growth factor receptor alpha (Homo sapiens) (UniProt P16234); settings: at 1 µM
# [4] = tested on: Platelet-derived growth factor receptor alpha (Homo sapiens), P16234 [D842V]; settings: at 0.1 µM
# Platelet-derived growth factor receptor alpha (Homo sapiens), P16234 [D842V], sequence (P16234 whole entry D842V): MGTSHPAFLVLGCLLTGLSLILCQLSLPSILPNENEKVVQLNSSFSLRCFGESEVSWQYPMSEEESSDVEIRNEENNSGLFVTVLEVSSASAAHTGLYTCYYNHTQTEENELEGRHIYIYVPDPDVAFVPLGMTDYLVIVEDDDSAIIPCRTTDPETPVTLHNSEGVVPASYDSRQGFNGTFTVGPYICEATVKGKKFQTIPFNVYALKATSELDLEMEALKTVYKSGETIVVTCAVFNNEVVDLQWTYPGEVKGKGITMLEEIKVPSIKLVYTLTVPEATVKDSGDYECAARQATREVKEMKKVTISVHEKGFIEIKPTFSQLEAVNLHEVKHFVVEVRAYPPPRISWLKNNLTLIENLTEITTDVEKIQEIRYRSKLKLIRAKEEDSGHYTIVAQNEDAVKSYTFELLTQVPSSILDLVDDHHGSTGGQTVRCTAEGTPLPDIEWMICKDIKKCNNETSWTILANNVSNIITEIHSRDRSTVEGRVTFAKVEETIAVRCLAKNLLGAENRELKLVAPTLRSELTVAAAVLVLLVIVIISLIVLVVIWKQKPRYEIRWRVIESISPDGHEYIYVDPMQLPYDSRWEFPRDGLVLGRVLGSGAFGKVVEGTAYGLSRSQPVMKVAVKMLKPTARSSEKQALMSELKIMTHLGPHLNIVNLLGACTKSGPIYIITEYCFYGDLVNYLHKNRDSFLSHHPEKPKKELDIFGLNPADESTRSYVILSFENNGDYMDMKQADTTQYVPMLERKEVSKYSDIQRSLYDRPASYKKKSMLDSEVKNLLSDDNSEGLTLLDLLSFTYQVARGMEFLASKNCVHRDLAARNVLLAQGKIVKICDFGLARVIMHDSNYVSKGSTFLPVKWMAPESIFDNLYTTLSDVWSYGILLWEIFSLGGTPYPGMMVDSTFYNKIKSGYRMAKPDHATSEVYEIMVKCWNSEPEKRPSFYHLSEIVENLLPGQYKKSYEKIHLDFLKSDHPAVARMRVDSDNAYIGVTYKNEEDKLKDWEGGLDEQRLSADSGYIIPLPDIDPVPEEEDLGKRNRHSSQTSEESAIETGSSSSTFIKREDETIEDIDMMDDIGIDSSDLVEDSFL
# [5] = tested on: Platelet-derived growth factor receptor alpha (Homo sapiens), P16234 [D842V]; settings: at 1 µM
# [6] = tested on: Platelet-derived growth factor receptor alpha (Homo sapiens), P16234 [T674I]; settings: at 0.1 µM
# [7] = tested on: Platelet-derived growth factor receptor alpha (Homo sapiens), P16234 [T674I]; settings: at 1 µM
# [8] = tested on: Platelet-derived growth factor receptor alpha (Homo sapiens), P16234 [V561D]; settings: at 0.1 µM
# [9] = tested on: Platelet-derived growth factor receptor alpha (Homo sapiens), P16234 [V561D]; settings: at 1 µM
# [10] = molecular target: Platelet-derived growth factor receptor beta (Homo sapiens) (UniProt P09619); settings: at 0.1 µM
# Platelet-derived growth factor receptor beta (Homo sapiens), sequence (P09619 whole entry): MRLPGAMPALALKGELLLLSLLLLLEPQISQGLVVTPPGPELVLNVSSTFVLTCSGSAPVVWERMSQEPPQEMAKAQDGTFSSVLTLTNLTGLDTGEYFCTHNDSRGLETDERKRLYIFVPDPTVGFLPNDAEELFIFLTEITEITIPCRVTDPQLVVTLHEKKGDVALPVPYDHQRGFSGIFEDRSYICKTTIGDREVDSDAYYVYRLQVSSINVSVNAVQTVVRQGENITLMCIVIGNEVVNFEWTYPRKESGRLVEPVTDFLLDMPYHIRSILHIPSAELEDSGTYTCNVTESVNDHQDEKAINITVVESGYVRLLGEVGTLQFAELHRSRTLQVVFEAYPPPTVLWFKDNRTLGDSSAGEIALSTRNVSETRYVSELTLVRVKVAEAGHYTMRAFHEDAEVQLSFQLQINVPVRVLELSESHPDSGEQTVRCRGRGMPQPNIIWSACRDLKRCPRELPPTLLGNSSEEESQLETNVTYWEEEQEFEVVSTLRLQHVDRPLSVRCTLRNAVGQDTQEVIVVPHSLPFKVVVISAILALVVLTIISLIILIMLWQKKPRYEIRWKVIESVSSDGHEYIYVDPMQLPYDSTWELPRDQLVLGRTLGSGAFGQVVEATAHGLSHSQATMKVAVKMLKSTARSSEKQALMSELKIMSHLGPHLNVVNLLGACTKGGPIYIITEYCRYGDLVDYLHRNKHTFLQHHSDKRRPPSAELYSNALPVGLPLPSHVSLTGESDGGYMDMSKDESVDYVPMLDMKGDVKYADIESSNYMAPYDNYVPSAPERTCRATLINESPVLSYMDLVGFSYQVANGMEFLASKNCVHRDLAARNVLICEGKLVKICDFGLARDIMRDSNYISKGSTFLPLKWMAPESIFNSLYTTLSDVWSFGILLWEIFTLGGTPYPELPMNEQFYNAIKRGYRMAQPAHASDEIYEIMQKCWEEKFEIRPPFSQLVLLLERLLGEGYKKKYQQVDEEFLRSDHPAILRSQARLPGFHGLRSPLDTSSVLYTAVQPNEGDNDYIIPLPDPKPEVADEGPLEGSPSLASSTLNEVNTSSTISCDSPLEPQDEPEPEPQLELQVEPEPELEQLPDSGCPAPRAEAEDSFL
# [11] = molecular target: Platelet-derived growth factor receptor beta (Homo sapiens) (UniProt P09619); settings: at 1 µM
# [12] = molecular target: Tyrosine-protein kinase FRK (Homo sapiens) (UniProt P42685); settings: at 0.1 µM
# Tyrosine-protein kinase FRK (Homo sapiens), sequence (P42685 whole entry): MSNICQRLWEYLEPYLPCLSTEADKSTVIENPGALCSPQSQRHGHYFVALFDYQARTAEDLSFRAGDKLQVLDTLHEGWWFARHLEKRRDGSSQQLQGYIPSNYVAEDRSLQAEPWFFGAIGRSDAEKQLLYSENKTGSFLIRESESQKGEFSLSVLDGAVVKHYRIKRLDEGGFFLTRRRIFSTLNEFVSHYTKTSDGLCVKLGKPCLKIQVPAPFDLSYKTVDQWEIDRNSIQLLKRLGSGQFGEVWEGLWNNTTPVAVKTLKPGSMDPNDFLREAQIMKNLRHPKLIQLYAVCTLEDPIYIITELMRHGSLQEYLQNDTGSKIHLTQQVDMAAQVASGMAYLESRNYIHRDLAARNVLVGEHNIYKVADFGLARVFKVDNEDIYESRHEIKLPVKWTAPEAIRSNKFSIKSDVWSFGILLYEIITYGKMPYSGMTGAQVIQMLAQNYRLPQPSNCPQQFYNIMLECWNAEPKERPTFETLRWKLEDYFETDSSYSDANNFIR
# [13] = molecular target: Tyrosine-protein kinase FRK (Homo sapiens) (UniProt P42685); settings: at 1 µM
# [14] = molecular target: Protein-tyrosine kinase 2-beta (Homo sapiens) (UniProt Q14289); settings: at 0.1 µM
# [15] = molecular target: Protein-tyrosine kinase 2-beta (Homo sapiens) (UniProt Q14289); settings: at 1 µM
# [16] = molecular target: Proto-oncogene tyrosine-protein kinase receptor Ret (Homo sapiens) (UniProt P07949); settings: at 0.1 µM
# Proto-oncogene tyrosine-protein kinase receptor Ret (Homo sapiens), sequence (P07949 whole entry): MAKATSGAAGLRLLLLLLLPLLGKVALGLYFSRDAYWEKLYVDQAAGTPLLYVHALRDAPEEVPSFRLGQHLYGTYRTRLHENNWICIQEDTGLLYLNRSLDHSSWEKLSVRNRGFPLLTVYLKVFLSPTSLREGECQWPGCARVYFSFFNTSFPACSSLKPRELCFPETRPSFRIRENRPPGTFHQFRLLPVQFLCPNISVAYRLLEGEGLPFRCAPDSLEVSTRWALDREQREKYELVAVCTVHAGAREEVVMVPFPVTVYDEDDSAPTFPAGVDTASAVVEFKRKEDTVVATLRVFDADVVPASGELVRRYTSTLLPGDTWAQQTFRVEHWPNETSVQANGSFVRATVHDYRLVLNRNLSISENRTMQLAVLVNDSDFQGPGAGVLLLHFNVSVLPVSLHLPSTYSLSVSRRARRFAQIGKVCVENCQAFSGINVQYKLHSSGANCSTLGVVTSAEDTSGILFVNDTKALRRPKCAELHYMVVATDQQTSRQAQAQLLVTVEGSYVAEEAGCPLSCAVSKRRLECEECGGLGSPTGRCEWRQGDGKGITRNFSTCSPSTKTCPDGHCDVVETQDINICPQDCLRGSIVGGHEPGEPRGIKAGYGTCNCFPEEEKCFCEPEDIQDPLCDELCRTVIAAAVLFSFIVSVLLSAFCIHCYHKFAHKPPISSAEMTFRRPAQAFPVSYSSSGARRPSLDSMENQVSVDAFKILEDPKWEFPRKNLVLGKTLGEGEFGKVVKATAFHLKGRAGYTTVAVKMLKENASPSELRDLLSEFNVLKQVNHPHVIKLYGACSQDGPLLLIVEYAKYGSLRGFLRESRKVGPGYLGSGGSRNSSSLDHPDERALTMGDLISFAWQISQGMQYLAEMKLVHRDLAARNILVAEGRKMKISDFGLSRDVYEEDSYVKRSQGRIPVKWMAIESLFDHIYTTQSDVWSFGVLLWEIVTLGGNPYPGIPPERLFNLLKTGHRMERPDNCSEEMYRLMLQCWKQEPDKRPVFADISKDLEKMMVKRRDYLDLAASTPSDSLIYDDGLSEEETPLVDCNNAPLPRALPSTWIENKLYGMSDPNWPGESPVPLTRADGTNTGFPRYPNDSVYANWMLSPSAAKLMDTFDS
# [17] = molecular target: Proto-oncogene tyrosine-protein kinase receptor Ret (Homo sapiens) (UniProt P07949); settings: at 1 µM
# [18] = tested on: Proto-oncogene tyrosine-protein kinase receptor Ret (Homo sapiens), P07949 [V804L]; settings: at 0.1 µM
# [19] = tested on: Proto-oncogene tyrosine-protein kinase receptor Ret (Homo sapiens), P07949 [V804L]; settings: at 1 µM
# [20] = tested on: Proto-oncogene tyrosine-protein kinase receptor Ret (Homo sapiens), P07949 [Y791F]; settings: at 0.1 µM
# Proto-oncogene tyrosine-protein kinase receptor Ret (Homo sapiens), P07949 [Y791F], sequence (P07949 whole entry Y791F): as the sequence (P07949 whole entry) above, with Y791F counted along it
smiles,measurement,setting,value
CNC(=O)c1cncc(/C=C/c2c(Cl)cccc2Cl)c1,inhibition,[1],6.78%
same,inhibition,[2],8.07%
same,inhibition,[3],21.1%
same,inhibition,[4],0.55%
same,inhibition,[5],4.33%
same,inhibition,[6],1.59%
same,inhibition,[7],5.24%
same,inhibition,[8],14.1%
same,inhibition,[9],43%
same,inhibition,[10],5.46%
same,inhibition,[11],17.8%
same,inhibition,[12],3.04%
same,inhibition,[13],11%
same,inhibition,[14],4.56%
same,inhibition,[15],7.83%
same,inhibition,[16],3.32%
same,inhibition,[17],12.3%
same,inhibition,[18],3.35%
same,inhibition,[19],10.2%
same,inhibition,[20],14.7%
CCn1c(-c2nonc2N)nc2c(C#CC(C)(C)O)nc(CN3CCCC3)cc21,inhibition,[1],4.26%
same,inhibition,[2],7.83%
same,inhibition,[3],13.1%
same,inhibition,[4],3.09%
same,inhibition,[5],5.71%
same,inhibition,[6],2.75%
same,inhibition,[7],0.39%
same,inhibition,[8],2.19%
same,inhibition,[9],6.46%
same,inhibition,[10],3.33%
same,inhibition,[11],12.2%
same,inhibition,[12],0.91%
same,inhibition,[13],-0.12%
same,inhibition,[14],-0.18%
same,inhibition,[15],-7.23%
same,inhibition,[16],-0.08%
same,inhibition,[17],9.99%
same,inhibition,[18],0.92%
same,inhibition,[19],4.79%
same,inhibition,[20],5.91%
CCc1cccc(NC(=O)Nc2ccc(Oc3ccc4nc(NC(=O)OC)[nH]c4c3)cc2)c1,inhibition,[1],31.1%
same,inhibition,[2],88.5%
same,inhibition,[3],96.8%
same,inhibition,[4],11.7%
same,inhibition,[5],20.5%
same,inhibition,[6],75.7%
same,inhibition,[7],100%
same,inhibition,[8],86.6%
same,inhibition,[9],94.5%
same,inhibition,[10],40.4%
same,inhibition,[11],56.3%
same,inhibition,[12],-0.04%
same,inhibition,[13],2.98%
same,inhibition,[14],0.73%
same,inhibition,[15],8.1%
same,inhibition,[16],72.8%
same,inhibition,[17],79.9%
same,inhibition,[18],35.6%
same,inhibition,[19],63.1%
same,inhibition,[20],53.5%
COc1cc2ncn(-c3cc(O[C@@H](C)c4ccccc4Cl)c(C(N)=O)s3)c2cc1OC,inhibition,[1],14.1%
same,inhibition,[2],37.9%
same,inhibition,[3],73.8%
same,inhibition,[4],27%
same,inhibition,[5],77.1%
same,inhibition,[6],7.94%
same,inhibition,[7],50%
same,inhibition,[8],32.4%
same,inhibition,[9],81.5%
same,inhibition,[10],29.8%
same,inhibition,[11],68.2%
same,inhibition,[12],5.42%
same,inhibition,[13],4.28%
same,inhibition,[14],-0.4%
same,inhibition,[15],14%
same,inhibition,[16],33.6%
same,inhibition,[17],72.1%
same,inhibition,[18],8.18%
same,inhibition,[19],38.3%
same,inhibition,[20],32.5%
O=C1Nc2ccc(C(=O)c3ccco3)cc2C1=Cc1cc(Cl)c(O)c(Cl)c1,inhibition,[1],8.26%
same,inhibition,[2],8.06%
same,inhibition,[3],26%
same,inhibition,[4],4.54%
same,inhibition,[5],19.8%
same,inhibition,[6],6.25%
same,inhibition,[7],11.5%
same,inhibition,[8],7.12%
same,inhibition,[9],26.8%
same,inhibition,[10],7.32%
same,inhibition,[11],18.5%
same,inhibition,[12],1.7%
same,inhibition,[13],7.16%
same,inhibition,[14],15%
same,inhibition,[15],34.6%
same,inhibition,[16],19.6%
same,inhibition,[17],58.1%
same,inhibition,[18],38.4%
same,inhibition,[19],74.7%
same,inhibition,[20],16%
Cc1cccc(-c2n[nH]cc2-c2ccc3ncccc3n2)n1,inhibition,[1],2.87%
same,inhibition,[2],10.7%
same,inhibition,[3],55.3%
same,inhibition,[4],18.8%
same,inhibition,[5],68.7%
same,inhibition,[6],1.71%
same,inhibition,[7],0.07%
same,inhibition,[8],12.3%
same,inhibition,[9],53%
same,inhibition,[10],2.42%
same,inhibition,[11],26.5%
same,inhibition,[12],1.55%
same,inhibition,[13],-0.81%
same,inhibition,[14],-4.16%
same,inhibition,[15],0.67%
same,inhibition,[16],1.65%
same,inhibition,[17],15.1%
same,inhibition,[18],-1.82%
same,inhibition,[19],2.72%
same,inhibition,[20],3.64%
Nc1nc(-c2ccc3c(c2)C(=Cc2cc(Br)c(O)c(Br)c2)C(=O)N3)cs1,inhibition,[1],2.75%
same,inhibition,[2],2.1%
same,inhibition,[3],5.96%
same,inhibition,[4],0.96%
same,inhibition,[5],2.21%
same,inhibition,[6],0.36%
same,inhibition,[7],-0.01%
same,inhibition,[8],2.02%
same,inhibition,[9],2.58%
same,inhibition,[10],1.75%
same,inhibition,[11],7.52%
same,inhibition,[12],0.6%
same,inhibition,[13],3.29%
same,inhibition,[14],-1.15%
same,inhibition,[15],6.43%
same,inhibition,[16],7.13%
same,inhibition,[17],12.3%
same,inhibition,[18],1.75%
same,inhibition,[19],9.79%
same,inhibition,[20],3.97%
[O-][S+]1CCN(Cc2ccc(-c3ccc4ncnc(Nc5ccc(OCc6ccccc6)c(F)c5)c4c3)o2)CC1,inhibition,[1],3.05%
same,inhibition,[2],3.33%
same,inhibition,[3],4.2%
same,inhibition,[4],2.67%
same,inhibition,[5],1.42%
same,inhibition,[6],2.19%
same,inhibition,[7],3.59%
same,inhibition,[8],0.45%
same,inhibition,[9],3.92%
same,inhibition,[10],1.19%
same,inhibition,[11],3.24%
same,inhibition,[12],0.91%
same,inhibition,[13],1.11%
same,inhibition,[14],2.85%
same,inhibition,[15],-2.53%
same,inhibition,[16],6.29%
same,inhibition,[17],9.08%
same,inhibition,[18],8.58%
same,inhibition,[19],5.31%
same,inhibition,[20],1.94%
Nc1ncnc2occ(-c3ccc(NC(=O)Nc4cc(C(F)(F)F)cc(C(F)(F)F)c4)cc3)c12,inhibition,[1],89.3%
same,inhibition,[2],79.8%
same,inhibition,[3],79.7%
same,inhibition,[4],14.7%
same,inhibition,[5],66.7%
same,inhibition,[6],60.3%
same,inhibition,[7],94.9%
same,inhibition,[8],90.5%
same,inhibition,[9],96%
same,inhibition,[10],67.8%
same,inhibition,[11],81.5%
same,inhibition,[12],1.36%
same,inhibition,[13],4.51%
same,inhibition,[14],8.32%
same,inhibition,[15],19.4%
same,inhibition,[16],76.4%
same,inhibition,[17],81.4%
same,inhibition,[18],38.4%
same,inhibition,[19],77%
same,inhibition,[20],60.7%
CS(=O)(=O)CCNCc1ccc(-c2ccc3ncnc(Nc4ccc(OCc5cccc(F)c5)c(C(F)(F)F)c4)c3c2)o1,inhibition,[1],2.72%
same,inhibition,[2],2.57%
same,inhibition,[3],6.52%
same,inhibition,[4],2.53%
same,inhibition,[5],4.33%
same,inhibition,[6],5.78%
same,inhibition,[7],5.59%
same,inhibition,[8],3.25%
same,inhibition,[9],3.17%
same,inhibition,[10],-0.33%
same,inhibition,[11],1.85%
same,inhibition,[12],2.17%
same,inhibition,[13],3.48%
same,inhibition,[14],9.54%
same,inhibition,[15],10.4%
same,inhibition,[16],6.1%
same,inhibition,[17],3.78%
same,inhibition,[18],1.9%
same,inhibition,[19],4.58%
same,inhibition,[20],2.66%
CCCN1CCC=C(c2ccc(Nc3nc(Nc4ccccc4C(N)=O)c4cc[nH]c4n3)c(C)c2)C1,inhibition,[1],20.5%
same,inhibition,[2],9.67%
same,inhibition,[3],40.6%
same,inhibition,[4],2.55%
same,inhibition,[5],24.2%
same,inhibition,[6],4.99%
same,inhibition,[7],9.94%
same,inhibition,[8],5.63%
same,inhibition,[9],28.7%
same,inhibition,[10],8.75%
same,inhibition,[11],37.2%
same,inhibition,[12],1.94%
same,inhibition,[13],4.17%
same,inhibition,[14],78%
same,inhibition,[15],94.9%
same,inhibition,[16],5.97%
same,inhibition,[17],24.3%
same,inhibition,[18],18.6%
same,inhibition,[19],58.3%
same,inhibition,[20],9.36%
Cc1cc(O)cc(C)c1/C=C/c1cncc(-c2nn[nH]n2)c1,inhibition,[1],2.94%
same,inhibition,[2],10.7%
same,inhibition,[3],50.9%
same,inhibition,[4],2.87%
same,inhibition,[5],22.2%
same,inhibition,[6],7.51%
same,inhibition,[7],5.59%
same,inhibition,[8],12.1%
same,inhibition,[9],59.3%
same,inhibition,[10],9.66%
same,inhibition,[11],49.5%
same,inhibition,[12],6.95%
same,inhibition,[13],33.8%
same,inhibition,[14],12.8%
same,inhibition,[15],12.1%
same,inhibition,[16],1.14%
same,inhibition,[17],9.47%
same,inhibition,[18],8.88%
same,inhibition,[19],9.42%
same,inhibition,[20],3.32%
CCn1c(-c2nonc2N)nc2cncc(C(=O)N3CC[C@H](N)C3)c21,inhibition,[1],3.51%
same,inhibition,[2],7.67%
same,inhibition,[3],6.08%
same,inhibition,[4],4.02%
same,inhibition,[5],5.6%
same,inhibition,[6],6.8%
same,inhibition,[7],8.93%
same,inhibition,[8],2.86%
same,inhibition,[9],1.28%
same,inhibition,[10],4.13%
same,inhibition,[11],10.7%
same,inhibition,[12],3.16%
same,inhibition,[13],2.04%
same,inhibition,[14],10.8%
same,inhibition,[15],7.69%
same,inhibition,[16],5.56%
same,inhibition,[17],4.11%
same,inhibition,[18],3.46%
same,inhibition,[19],4.03%
same,inhibition,[20],4.17%
